Measured values from PubChem BioAssay AID463173 (ICCB-Longwood Screening Facility, Harvard Medical School, 2010).
In all, about 52,000 compounds went through this assay and about 1,700 (3.3%) were called active. Only a selection was taken, and actives are over-represented in it overall. Unmarked numbers belong to inactive results. No stated cut-off is given here; in the data, active means survival mostly below about 52% (no sharp cut-off); inactive means mostly above about 56%.

test system: Wild type; assay: growth inhibition of S. aureus wild type versus tarO mutant, primary screen, teichoic acid synthesis inhibitors, RN4220, OD600 (AID 463173); details: S. aureus RN4220 wild type/DeltatarO growth, OD600, 18 h, hits give low values, screened at 18.75 µg/mL (by protocol)

Compared with `COC(=O)c1ccc2c(=O)n(CCCCCC(=O)N3CCN(c4cccc(C)c4C)CC3)c(=O)[nH]c2c1`, `CC(=O)c1ccc(N2CCN(C(=O)CCCn3c(=O)[nH]c4ccsc4c3=O)CC2)cc1` is lower in survival: 97% for the first, 66% for the second.

Going from `CC(C)c1ccc(-c2nc(C(N)=O)c3c(n2)n(-c2ccc4c(c2)OCO4)c(=O)n3C)cc1` to `CCN(CC)CCCNC(=O)c1nn(-c2ccc(OC)c(Cl)c2)c(=O)c2c1c1ccccc1n2C`, the survival rises from 60% to 80%.

Going from `Nc1n[nH]c(CCc2ccccc2)n1` to `Cc1nc2nc(NC(=O)CC(C)C)[nH]n2c(=O)c1Cc1ccccc1`, the survival falls from 121% to 110%.

First: CCS(=O)(=O)N1CC(=O)N(c2cccc(C)c2C)C(C)(C(=O)NC2CCCCC2)C1 (centres undefined)
Second: CCOC(=O)C1CCN(S(=O)(=O)c2cc(-c3onc(C)c3C)ccc2C)CC1
The survival of the first is higher: 89% for the first, 81% for the second.

Going from `CSc1cccc(NS(=O)(=O)c2cn(C)c(C)n2)c1` to `Cc1ccc(NS(=O)(=O)c2cn(C)c(C)n2)c(Br)c1`, the survival rises from 59% to 88%.

Compared with `Cc1ccc(CCNC(=O)c2cc3c(=O)oc4ccccc4c3s2)cc1`, `Cc1ccccc1Nc1sc(C(=O)c2ccc(F)cc2)c(N)c1C(=O)NCCc1ccccc1` is lower in survival: 73% for the first, 55% for the second.

Compared with `c1ccc(-n2ncc3c(NC4CCCC4)ncnc32)cc1`, `c1ccc(-n2nc3ccc4nonc4c3n2)cc1` is lower in survival: 121% for the first, 104% for the second.

Compared with `Cc1ccc(C)c(NC(=O)C(CC(C)C)N2Cc3ccccc3C2=O)c1` (centres undefined), `CCOc1ccc(NC(=O)C(CC(C)C)N2Cc3ccccc3C2=O)cc1` (centres undefined) is lower in survival: 159% for the first, 134% for the second.

First: O=C(Nc1ccccc1F)C(Cc1ccccc1)N1Cc2ccccc2C1=O (centres undefined)
Second: O=C(Nc1ccc(F)cc1)[C@H](Cc1ccccc1)N1Cc2ccccc2C1=O
The survival of the first is lower: 75% for the first, 91% for the second.

Going from `COC(=O)c1ccc(NC(=O)C(C)N2Cc3ccccc3C2=O)cc1` (centres undefined) to `COc1ccc(NC(=O)C(C)N2Cc3ccccc3C2=O)cc1OC` (centres undefined), the survival rises from 53% to 75%.

First: Cc1cc(C)cc(NC(=O)C(C)N2Cc3ccccc3C2=O)c1 (centres undefined)
Second: Cc1ccc(NC(=O)[C@H](Cc2ccccc2)N2Cc3ccccc3C2=O)cc1F
The survival of the first is lower: 63% for the first, 78% for the second.

Compared with `Cc1ccccc1CSc1cn(CCNC(=O)c2cccs2)c2ccccc12`, `Cc1cccc(C(=O)NCc2nc3ccccc3n2Cc2ccccc2Cl)c1` is higher in survival: 79% for the first, 107% for the second.

Going from `COc1ccc(NC(=O)Cc2ccc(NC(=O)N3CCCCc4ccccc43)cc2)c(OC)c1` to `CCn1c(COc2ccccc2)nnc1SCC(=O)CC(=O)Nc1ccccc1OC`, the survival rises from 60% to 100%.

First: COc1cccc(C(=O)NC2CCCC2)c1
Second: COc1ccc(NC(=O)c2noc3c2CCCC3)cc1Cl
The survival of the first is higher: 103% for the first, 82% for the second.

Compared with `O=C(CCS(=O)(=O)c1cccs1)Nc1ccc(C(=O)Nc2ccccc2F)cc1`, `O=C(CCS(=O)(=O)c1ccc(Br)cc1)Nc1ccc(F)cc1F` is lower in survival: 135% for the first, 53% for the second.

First: COC(=O)CSc1n[nH]c(CNc2cccc(C)c2)n1
Second: Cc1cccc(NC(=O)CSc2nnc(C)c(=O)[nH]2)c1
The survival of the first is higher: 108% for the first, 101% for the second.

Compared with `O=C(NCCCN1CCN(c2ccccc2)CC1)c1nnc(Cc2ccc(F)cc2)o1`, `Cc1ccc(Cc2nc3ccccc3nc2SCC(=O)N2CCC(C)CC2)cc1` is lower in survival: 98% for the first, 77% for the second.

Compared with `COc1ccccc1C(=O)Nc1cc(-c2ccc(C)cc2)no1`, `COC(=O)c1scc(-c2ccc(C)cc2)c1S(=O)(=O)Nc1ccc(F)cc1F` is lower in survival: 73% for the first, 72% for the second.

Going from `Cc1ccc(NC(=O)Cn2nc(C)n3cccc3c2=O)c(C)c1` to `CCCCN(C)C(=O)c1ccc2c(=O)n3nc(Nc4cc(C)ccc4C)sc3nc2c1`, the survival rises from 95% to 140%.

First: Cc1cc(C)nc(SC2=CS(=O)(=O)c3ccccc32)n1
Second: CCc1c(C)nc2cc(-c3ccccc3)[nH]n2c1=O
The survival of the first is lower: 99% for the first, 106% for the second.

First: CC(C)(C)NSc1nc2ccccc2s1
Second: Cc1nc2nc(NC(=O)C(C)C)[nH]n2c(=O)c1Cc1ccccc1
The survival of the first is lower: 68% for the first, 88% for the second.

Compared with `O=C(COc1ccccc1Cl)OCc1cc(=O)n2nc(C3CCCCC3)sc2n1`, `CCOC(=O)CCc1c(C)nc2c(-c3ccccc3)c(C)[nH]n2c1=O` is higher in survival: 71% for the first, 74% for the second.

Going from `Cc1nc2nc(NCc3ccccc3Cl)[nH]n2c(=O)c1Cc1ccccc1` to `Cc1nc2nc(NCc3cccc(Cl)c3)[nH]n2c(=O)c1Cc1ccccc1`, the survival falls from 86% to 85%.

First: COc1cccc(C(=O)Nc2nc3nc(C)c(Cc4ccccc4)c(=O)n3[nH]2)c1
Second: Cc1nc2nc(NCc3cccc(Br)c3)[nH]n2c(=O)c1Cc1ccccc1
The survival of the first is higher: 105% for the first, 68% for the second.

Going from `CCc1ccc(CNc2nc3nc(C)c(Cc4ccccc4)c(=O)n3[nH]2)cc1` to `Cc1nc2nc(NCc3ccc(Br)cc3)[nH]n2c(=O)c1Cc1ccccc1`, the survival falls from 93% to 63%.

Going from `O=C(Cn1cc(S(=O)(=O)N2CCN(c3ccccc3F)CC2)c2ccccc2c1=O)Nc1ccc(F)cc1Cl` to `Cc1ccccc1Nc1sc(C(=O)c2ccccc2)c(N)c1C(=O)NCc1ccc(Cl)cc1`, the survival falls from 129% to 73%.

`Cc1cccc(CN2C(=O)CC(c3ccc(Cl)cc3)c3c(C)nn(-c4nc(C)cc(C)n4)c32)c1` (centres undefined) and `COc1cccc(Nc2sc(C(=O)c3ccc(Cl)cc3)c(N)c2C(=O)NCc2ccc(C)cc2)c1` are the same in survival: 76% for the first, 76% for the second.

Going from `CCc1nc2nc(C)cc(Nc3ccc(OC)cc3OC)n2n1` to `Cc1cc(C(F)F)n2nc(C(=O)Nc3ccc(F)c(Cl)c3)nc2n1`, the survival rises from 75% to 83%.

First: CCc1ccc(S(=O)(=O)c2nnn3c2nc(N(CC)Cc2ccccc2)c2cc(Cl)ccc23)cc1
Second: CCN(Cc1ccccc1)c1nc2c(S(=O)(=O)c3ccccc3)nnn2c2ccc(Cl)cc12
The survival of the first is higher: 92% for the first, 88% for the second.

Compared with `Cc1ccc(CN2CCN(C3CCN(C(=O)OC(C)(C)C)CC3)C(=O)C2=O)cc1`, `Cc1ccc(CCNC(=O)CCS(=O)(=O)c2cc3c(cc2Cl)NC(=O)CO3)cc1` is lower in survival: 124% for the first, 91% for the second.

Compared with `CCC(C(=O)Nc1cc(C)ccc1OC)n1nnc(C(=O)OC)c1C(=O)OC` (centres undefined), `CCOC(=O)c1nnn(C(CC)C(=O)Nc2ccc(F)cc2)c1C(=O)OCC` (centres undefined) is higher in survival: 89% for the first, 99% for the second.

Compared with `CCOc1ccccc1N1CC(c2nc3ccccc3n2CCCOc2ccccc2OC)CC1=O` (centres undefined), `CCOc1ccc(N2CC(c3nc4ccccc4n3CCCCOc3ccc(OC)cc3)CC2=O)cc1` (centres undefined) is lower in survival: 79% for the first, 71% for the second.

Going from `COc1ccc(C(=O)NCC(c2cccs2)S(=O)(=O)c2ccc(C)cc2)cc1` (centres undefined) to `COc1cccc(Nc2sc(C(=O)c3ccc(F)cc3)c(N)c2C(=O)NCc2ccc(C)cc2)c1`, the survival falls from 143% to 63%.

First: CCc1ccc(N(CC(=O)NCC2CCCO2)S(C)(=O)=O)cc1 (centres undefined)
Second: O=C(Nc1ccc(OC(F)(F)F)cc1)c1noc2c1CCCC2
The survival of the first is higher: 112% for the first, 86% for the second.

Going from `C=CCc1ccccc1OCc1nc2ccccc2n1CC` to `COc1ccc(OCc2nc3ccccc3n2Cc2ccccc2Cl)cc1`, the survival falls from 76% to 72%.

Compared with `CC(=O)Nc1ccc(S(=O)(=O)NCCc2cn3ccsc3n2)cc1`, `COc1ccc(-c2nc3sc(CCNC(=O)C(=O)Nc4ccc(C)c(C)c4)c(C)n3n2)cc1` is higher in survival: 72% for the first, 117% for the second.

`CN1CCc2c(sc3nc(=S)[nH]c(N)c23)C1` was tested, and the survival was 109%.

With `COc1ccccc1NS(=O)(=O)c1cn(C)c(C)n1` the survival was 10% (active).
`CC(C(=O)Nc1ccc(OC(F)(F)F)cc1)N1Cc2ccccc2C1=O` (centres undefined) was tested, and the survival was -3% (active).
For `Cc1ccc(NC(=O)C(CC(C)C)N2Cc3ccccc3C2=O)cc1F` (centres undefined), the survival was -6% (active).
With `CC(C(=O)Nc1ccc(F)c(Cl)c1)N1Cc2ccccc2C1=O` (centres undefined) the survival was 0% (active).
With `O=C(Nc1ccc(F)cc1F)C(Cc1ccccc1)N1Cc2ccccc2C1=O` (centres undefined) the survival was -6% (active).
For `On1c2c(c3c4nonc4ccc31)CCCC2`, the survival was 8% (active).
With `O=S1(=O)C=C(Sc2nc3ccccc3s2)c2ccccc21` the survival was 0% (active).
`Cc1ccc(Cc2c(C)nc3c(-c4ccccc4)c(C)[nH]n3c2=O)cc1` was tested, and the survival was -11% (active).
In the case of `Cc1cccc(Cc2c(C)nc3c(-c4ccccc4)c(C)[nH]n3c2=O)c1`, the survival is reported as 4% (active).
For `Cc1ccccc1Cc1c(C)nc2c(-c3ccccc3)c(C)[nH]n2c1=O`, the survival was -13% (active).
`Cc1nc2c(-c3ccccc3)c(C)[nH]n2c(=O)c1Cc1ccc(C(C)C)cc1` was tested, and the survival was -5% (active).
`Cc1nc2c(-c3ccccc3)c(C)[nH]n2c(=O)c1Cc1ccc(Br)cc1` was tested, and the survival was -5% (active).
With `CCN(CC)c1nc2c(S(=O)(=O)c3ccccc3)nnn2c2ccc(Cl)cc12` the survival was 9% (active).
`CCc1ccc(NC(=O)C(CC)n2nnc(C(=O)OC)c2C(=O)OC)cc1` (centres undefined) was tested, and the survival was -1% (active).
For `CCCCN1CC(c2nc3ccccc3n2CCCCOc2cc(C)ccc2C)CC1=O` (centres undefined), the survival was -6% (active).
`CCCCN1CC(c2nc3ccccc3n2CCCCOc2ccc(C)cc2C)CC1=O` (centres undefined) was tested, and the survival was -5% (active).
For `CCOC(=O)c1ccc(NC(=O)c2noc3c2CCCC3)cc1`, the survival was -2% (active).
For `Cc1ccc(OCc2nc3ccccc3n2Cc2ccccc2Cl)cc1`, the survival was 7% (active).
In the case of `Cc1ccccc1OCc1nc2ccccc2n1Cc1ccccc1Cl`, the survival is reported as 0% (active).
With `COc1cccc(Nc2sc(C(=O)c3ccc(F)cc3)c(N)c2C(=O)NCc2ccc(Cl)cc2)c1` the survival was 0% (active).
In the case of `Cc1ccc(CNC(=O)c2c(Nc3ccccc3C)sc(C(=O)c3ccc(F)cc3)c2N)cc1`, the survival is reported as -3% (active).
